The values below come from the antibiotic and cytotoxicity screens of Wong et al. (2023).

In all, about 39,000 compounds went through this assay and about 3,300 (8.5%) were called active. Many of the other results were omitted from the sample, so actives are more common in it than they were.

The subject of this test is HepG2. As to the kind of experiment: cytotoxicity call (relative viability < 0.9). As to conditions: 10 µM.
As to `C1CCC(NC2CCCCC2)CC1`, the cytotoxicity call is “inactive”.

With `CN1C(=O)N(C)C2C1N(C)C(=O)N2C` (stereo not given), the cytotoxicity call is “inactive”.

As for `C=C(C)C1Cc2c(ccc3c(=O)c4c(oc23)COc2cc(OC)c(OC)cc2-4)O1` (stereo not given), the cytotoxicity call was “inactive”.

Consider `Cc1ccc(N=CN(C)C=Nc2ccc(C)cc2C)c(C)c1`, for which the cytotoxicity call was “inactive”.

For `CN(C)C1=NC(=O)C2(CCNCC2)N1`, the cytotoxicity call is “inactive”.

Take `CCC(C(=O)[O-])C1CCC(C)C(C(C)C(O)C(C)C(=O)C(CC)C2OC3(C=CC(O)C4(CCC(C)(C5CCC(O)(CC)C(C)O5)O4)O3)C(C)CC2C)O1.[Na+]` (stereo not given): the cytotoxicity call is “active”.

As for `COc1cc2c(cc1OC)C1C(=O)c3ccc4c(c3OC1CO2)CC(C(C)C)O4` (stereo not given), the cytotoxicity call was “active”.

`CC(C)=CCCC1(C)C=Cc2c(O)c3c(c(CC=C(C)C)c2O1)OC12C(=CC4CC1C(C)(C)OC2(CC=C(C)C(=O)O)C4O)C3=O` (stereo not given): the cytotoxicity call was “inactive”.

`Cc1cc(O[C@@H]2O[C@H](CO)[C@@H](O)[C@H](O)[C@H]2O)c2c3c(c(=O)oc2c1)CCC3`: the cytotoxicity call is “inactive”.

As for `O[C@H]1[C@H](O)[C@@H](O)CN2CC[C@H](O)[C@H]12`, the cytotoxicity call is “inactive”.

For the compound `CC12C=CC(=O)C=C1CCC1C2CCC2(C)C(=O)CCC12` (stereo not given), the cytotoxicity call was “inactive”.

As for `CC(C)(C)c1o[nH]c(=O)c1C[C@@H](N)C(=O)O`, the cytotoxicity call was “inactive”.

For the compound `C[C@@]12C(=O)OC(=O)[C@]1(C)[C@H]1CC[C@@H]2O1`, the cytotoxicity call is “active”.

Regarding `CC(=O)OCC1=C(C(=O)O)N2C(=O)[C@@H](N)[C@H]2SC1`, the cytotoxicity call was “inactive”.

For the compound `C[C@@H](N)Cc1ccc2occc2c1`, the cytotoxicity call is “inactive”.

For the compound `O=C1NC(=S)NC(=O)C1c1ccccc1`, the cytotoxicity call is “inactive”.

Regarding `CN1C[C@H]2CN[C@H]2C1`, the cytotoxicity call is “inactive”.

Turning to `COC(=O)[C@@]1(Cc2ccccc2CN=[N+]=[N-])N=C(c2ccc(OCCCO)cc2)O[C@H]1c1ccccc1N=[N+]=[N-]`, the cytotoxicity call was “inactive”.

As for `C[C@H](CO)N1C[C@H](C)[C@H](CN(C)C(=O)Oc2ccc3ccccc3c2)OCc2cnnn2CCCC1=O`, the cytotoxicity call was “inactive”.

`CN(C)C(=O)Oc1cccc([N+](C)(C)C)c1.COS(=O)(=O)[O-]`: the cytotoxicity call was “inactive”.

For the compound `O=[N+]([O-])C(Br)(CO)CO` [listing 1 of 2 here], the cytotoxicity call is “active”.

As for `CNC(=O)Oc1ccc2c(c1)[C@]1(C)CCN(C)[C@@H]1N2C.CNC(=O)Oc1ccc2c(c1)[C@]1(C)CCN(C)[C@@H]1N2C.O=S(=O)(O)O`, the cytotoxicity call is “inactive”.

On to `COc1ccc2c(c1)[nH]c1c(C)nccc12`, for which the cytotoxicity call was “active”.

For `CS(=O)(=O)c1ccc(C(=O)C2C(=O)CCCC2=O)c([N+](=O)[O-])c1`, the cytotoxicity call is “inactive”.

For `CC(=O)OC1CCC2(C)C(CCC3C2CCC2(C)C(C4=CC(=O)OC4)C(OC(C)=O)CC32O)C1` (stereo not given), the cytotoxicity call is “active”.

`C[C@@H]1O[C@@H](O[C@H]2CC[C@]3(C=O)[C@H]4CC[C@]5(C)[C@@H](C6=CC(=O)OC6)CC[C@]5(O)[C@@H]4CC[C@]3(O)C2)[C@H](O)[C@H](O)[C@H]1O`: the cytotoxicity call was “active”.

Turning to `C[C@@]12NC(=O)CN1CCc1ccccc12`, the cytotoxicity call is “inactive”.

On to `Cc1ccc(OC(=O)N(C)C[C@H]2OCc3ccccc3-c3c(n(C)c4ccccc34)C(=O)N([C@@H](C)CO)C[C@H]2C)cc1`, for which the cytotoxicity call was “inactive”.

For the compound `O=c1[n-]c(=O)n(Cl)c(=O)n1Cl.[Na+]`, the cytotoxicity call was “inactive”.

In the case of `COCCCNC(=O)[C@@]1(Cc2ccccc2N=[N+]=[N-])N=C(c2ccc(OCCCO)cc2)O[C@H]1c1ccccc1N=[N+]=[N-]`, the cytotoxicity call is “inactive”.

As to `COc1cc2c(cc1C=O)OCO2`, the cytotoxicity call was “inactive”.

Consider `CC(=O)OC1CC(OC2C(O)CC(OC3C(O)CC(OC4CCC5(C)C(CCC6C5CC(O)C5(C)C(C7=CC(=O)OC7)CCC65O)C4)OC3C)OC2C)OC(C)C1OC1OC(CO)C(O)C(O)C1O` (stereo not given), for which the cytotoxicity call is “active”.

With `Nc1ncccc1CN1CC[C@]2(CC(=O)NC2=O)C1`, the cytotoxicity call is “inactive”.

`CN1CCc2cc([C@H](CN)N(C)C)ccc21`: the cytotoxicity call was “inactive”.

On to `O=[N+]([O-])C(Br)(CO)CO` [listing 2 of 2 here], for which the cytotoxicity call was “active”.

For the compound `CC[C@@H](C)C(=O)O[C@H]1[C@H](O)[C@H]2[C@@H](CN3C[C@@H](C)CC[C@@H]3[C@@]2(C)O)[C@H]2C[C@]34O[C@]5(O)[C@@H](OC(=O)[C@@](C)(O)CC)CC[C@@]3(C)[C@@H]5[C@@H](OC(C)=O)[C@@H](OC(C)=O)[C@@H]4[C@@]21O`, the cytotoxicity call is “inactive”.

`FC(F)(F)c1nnc(N2CCNCC2)s1`: the cytotoxicity call is “inactive”.

For `CO[C@@H]1C[C@@H](C[C@H]2CC[C@H](C)[C@H]([C@@H](C)C(=O)O)O2)O[C@]2(O[C@](C)([C@H]3CC[C@@](C)([C@H]4O[C@@H]([C@H]5O[C@@](O)(CO)[C@H](C)C[C@@H]5C)C[C@@H]4C)O3)C[C@H]2C)[C@@H]1C`, the cytotoxicity call was “active”.

As to `C[C@H](CO)N1C[C@H](C)[C@H](CN(C)C(=O)Oc2cccc3ccccc23)OCc2cn(nn2)CCCC1=O`, the cytotoxicity call is “inactive”.

Regarding `CC1=C(O)C(=O)C=C2C1=CC=C1C2(C)CCC2(C)C3CC(C)(C(=O)O)CCC3(C)CCC12C` (stereo not given), the cytotoxicity call is “active”.

Regarding `C[C@@H]1CN([C@@H](C)CO)C(=O)CCCn2nncc2CO[C@@H]1CN(C)C(=O)Oc1ccc2ccccc2c1`, the cytotoxicity call was “inactive”.

As for `CC12CCC3C(CCC45OC4C(O)=C(C#N)CC35C)C1CCC2O` (stereo not given), the cytotoxicity call is “inactive”.

Regarding `COc1ccc(OC(=O)N(C)C[C@H]2OCc3ccccc3-c3c(n(C)c4ccccc34)C(=O)N([C@H](C)CO)C[C@H]2C)cc1`, the cytotoxicity call was “inactive”.

Consider `CNC(C)C(O)c1ccccc1.Cl` (stereo not given), for which the cytotoxicity call was “inactive”.

On to `C[C@@H]1CC[C@@]2(OC1)O[C@H]1C[C@H]3[C@@H]4CC=C5C[C@@H](O[C@@H]6O[C@H](CO)[C@@H](O[C@@H]7O[C@@H](C)[C@H](O)[C@@H](O)[C@H]7O)[C@H](O)[C@H]6O[C@@H]6O[C@@H](C)[C@H](O)[C@@H](O)[C@H]6O)CC[C@]5(C)[C@H]4CC[C@]3(C)[C@H]1[C@@H]2C`, for which the cytotoxicity call was “active”.

As for `CN(C)[C@@H]1C(=O)[C@@H](C(N)=O)C(=O)[C@@]2(O)C(=O)[C@H]3C(=O)c4c(O)ccc(Cl)c4[C@@](C)(O)[C@H]3C[C@@H]12`, the cytotoxicity call is “inactive”.

Consider `CN[C@@H]1[C@@H](O)[C@@H](O[C@@H]2[C@H](O)[C@@H](O[C@H]3O[C@H]([C@@H](C)O)[C@@H](O)[C@H](O)[C@H]3N)[C@H](N)C[C@@H]2N)OC[C@]1(C)O`, for which the cytotoxicity call is “inactive”.

Turning to `Cc1ccc(C=C2C(=O)NC(=O)NC2=O)cc1`, the cytotoxicity call is “inactive”.

Turning to `C[C@@H]1CN([C@@H](C)CO)C(=O)CCCn2cc(nn2)CO[C@@H]1CN(C)C(=O)Oc1cccc2ccccc12`, the cytotoxicity call is “inactive”.

In the case of `C#CC1(O)CCC2C3CCC4=CC(=O)CCC4(C)C3CCC21C` (stereo not given), the cytotoxicity call was “active”.

`O=[N+]([O-])c1cc(O)c(O)c([N+](=O)[O-])c1`: the cytotoxicity call is “inactive”.

As for `CC(C)(C)CC(=O)N1C[C@H]2C[C@@H]1CN2`, the cytotoxicity call is “inactive”.

Turning to `O=C(O)C[C@H]1CC[C@@H]2NC[C@H](O)COC[C@H]2O1`, the cytotoxicity call was “inactive”.

As for `COS(C)(=O)=O`, the cytotoxicity call is “inactive”.

As for `Cn1ccnc1C(=O)N[C@H]1CN[C@@H]2CCCO[C@@H]12`, the cytotoxicity call is “inactive”.

For `CCC(CC)C(=O)N[C@@H]1[C@@H]2CNC[C@@H]21`, the cytotoxicity call is “inactive”.

Take `CC(C)c1ccc2c(c1)[C@H](O)[C@H](N)CCO2`: the cytotoxicity call is “inactive”.

Take `CC(C)[C@@]1(NC(=O)[C@@H]2C[C@@H]3c4cccc5[nH]cc(c45)C[C@H]3N(C)C2)O[C@@]2(O)[C@@H]3CCCN3C(=O)[C@H](Cc3ccccc3)N2C1=O`: the cytotoxicity call was “inactive”.

On to `CN1C(=O)NC(=O)/C(=C\c2ccc(O)cc2)C1=O`, for which the cytotoxicity call was “inactive”.

In the case of `COC1C(O)C(C)OC(OC2CCC3(C=O)C(CCC4C3CCC3(C)C(C5=CC(=O)OC5)CCC43O)C2)C1O` (stereo not given), the cytotoxicity call is “active”.

On to `O=C(O)C(Cl)Cl.[NaH]`, for which the cytotoxicity call is “inactive”.

`O=C(NC[C@H]1CCC2(CCNCC2)O1)C1CC1`: the cytotoxicity call is “inactive”.

In the case of `NNc1ccn([C@H]2O[C@@H](CO)[C@@H](O)[C@@H]2O)c(=O)n1`, the cytotoxicity call was “inactive”.

With `O=[N+]([O-])OC1COC2C(O[N+](=O)[O-])COC12` (stereo not given), the cytotoxicity call was “inactive”.

As to `CC=C1CC(C)C(O)(CO)C(=O)OCC2=CCN3CCC(OC1=O)C23` (stereo not given), the cytotoxicity call was “inactive”.

With `CCCCCCCCCC(=O)O[C@@H]1[C@@H](C)[C@]2(O)[C@@H](C=C(CO)C[C@]3(O)C(=O)C(C)=C[C@@H]23)[C@@H]2C(C)(C)[C@@]12OC(=O)CCCCCCCCC`, the cytotoxicity call is “active”.

`CN1C[C@H]2CON[C@@H]2C1`: the cytotoxicity call was “inactive”.

Consider `c1cnc2[nH]cc(CN3CCNCC3)c2c1`, for which the cytotoxicity call was “inactive”.

In the case of `CC(=O)OC(C)(C)/C=C/C(=O)C(C)(O)[C@H]1[C@H](O)C[C@@]2(C)[C@H]3CC=C4[C@@H](C[C@H](O)C(=O)C4(C)C)[C@]3(C)C(=O)C[C@]12C` (stereo not given in full), the cytotoxicity call is “active”.

Take `C=C1[C@H]2CC[C@H]3[C@]4(C)C[C@H](O[C@H]5O[C@@H](CO)[C@@H](OS(=O)(=O)O)[C@H](OS(=O)(=O)O)[C@H]5OC(=O)CC(C)C)C[C@@H](C(=O)O)[C@H]4CC[C@]3(C2)[C@H]1O`: the cytotoxicity call is “inactive”.

On to `O[C@H]1CNC[C@@H]1N1CCCC1`, for which the cytotoxicity call is “inactive”.

Turning to `COc1ccc(C(=O)O[C@H]2CC[C@@]3(C)[C@@H]4CC[C@H]5[C@]6(O)C[C@H](O)[C@@]7(O)[C@@H](CN8C[C@@H](C)CC[C@H]8[C@@]7(C)O)[C@]6(O)C[C@@]53O[C@]24O)cc1OC`, the cytotoxicity call was “inactive”.

For the compound `CC[C@@H](C)C(=O)O[C@@H]1C[C@@]2(C)[C@H](c3ccoc3)OC(=O)C[C@]23O[C@@]2(C)O[C@]34[C@H](OC(=O)C(C)C)[C@@]3(O)[C@@H](OC(=O)[C@@]5(C)O[C@@H]5C)[C@@]5(C)C[C@]3(O)[C@@](C)([C@H]5CC(=O)OC)[C@@]14O2`, the cytotoxicity call is “inactive”.

`C[C@]12CC[C@](C)(O1)[C@H](C(=O)O)[C@@H]2C(=O)O`: the cytotoxicity call is “inactive”.

Turning to `COC1C(O)C(C)OC(OC2CCC3(C)C4CCC5(C)C(C6=CC(=O)OC6)CCC5(O)C4CCC3(O)C2)C1O` (stereo not given), the cytotoxicity call is “inactive”.

Take `COC(=O)[C@H]1[C@H](CO)[C@H]2Cn3c(ccc(C4=CCCC4)c3=O)[C@@H]1N2S(=O)(=O)c1cn(C)cn1`: the cytotoxicity call is “inactive”.

Regarding `NC1(Cc2ccc(Cl)cc2)CC1`, the cytotoxicity call is “inactive”.

As to `C=CCc1ccc(OC)cc1`, the cytotoxicity call is “active”.

Take `Cl.NCCc1cc(O)c(O)cc1O`: the cytotoxicity call is “inactive”.

As to `CN(C)C(=O)Oc1ccc[n+](C)c1.[Br-]`, the cytotoxicity call was “active”.

Consider `c1cncc(N2CCNCC2)c1`, for which the cytotoxicity call is “inactive”.

For `C[C@@H]1CC[C@@]2(OC1)O[C@H]1[C@@H](O)[C@H]3[C@H]4CC[C@H]5C[C@H](O[C@@H]6O[C@H](CO)[C@H](O[C@@H]7O[C@H](CO)[C@@H](O)[C@H](O[C@@H]8OC[C@@H](O)[C@H](O)[C@H]8O)[C@H]7O[C@@H]7O[C@H](CO)[C@H](O)[C@H](O[C@@H]8O[C@H](CO)[C@@H](O)[C@H](O)[C@H]8O)[C@H]7O)[C@H](O)[C@H]6O)[C@H](O)C[C@]5(C)[C@@H]4CC[C@]3(C)[C@H]1[C@@H]2C`, the cytotoxicity call is “inactive”.

With `CCC(=O)OC1CCC2C3CCC4=CC(=O)CCC4(C)C3CCC12C` (stereo not given), the cytotoxicity call is “inactive”.

On to `CC(=O)O[C@H]1C(=O)[C@]2(C)[C@@H](O)C[C@H]3OC[C@@]3(OC(C)=O)[C@@H]2[C@H](OC(=O)c2ccccc2)[C@]2(O)C[C@H](O)C(C)=C1C2(C)C`, for which the cytotoxicity call is “active”.

Consider `Nc1nc(N)nc(NC2CC2)n1`, for which the cytotoxicity call was “inactive”.
